Values joined by “and” are separate entries in the source; they are usually repeats but may differ in a detail not shown here. Identical values can stand only once. Records with an inconclusive call do not appear. More than one record can exist for a structure, and the calls need not agree. Active and inactive are the calls of the source. Unless noted, calls come from the whole dose curve; as a rule, active = well fitted curve in the direction sought with a large enough effect in the repeat runs; inconclusive = weak or mixed curves; inactive = no such curve, though single readings can be large; an effect the other way counts as inactive or inconclusive.

Test [1] concerns the target Luciferin 4-monooxygenase (Photinus pyralis) (UniProt P08659). Put plainly: qHTS assay to identify small molecule inhibitors of firefly luciferase (AID 1224835). Note: series mostly up to about 120 µM; nearly all actives have a fitted effect of over 25% in size. The method, boiled down:
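Inhibition of purified Photinus luciferase is measured by luminescence. Substrate levels (D-luciferin, ATP) sit at their KM values. Each compound is tested in a concentration series.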
Background: Quantitative high-throughput screening tests each substance at several concentrations.

Test [2] in a line: qHTS assay to identify small molecule agonists of the constitutive androstane receptor (CAR) signaling pathway - cell viability counter screen (AID 1224836). Note: series mostly up to about 92 µM; nearly all actives have a fitted effect of over 45% in size. Put shortly: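 Cell viability multiplexed with the CAR agonist screen: CellTiter-Fluor fluorescence after 23 hr at 37 C. HepG2-CYP2B6-hCAR cells got compounds at 15 concentrations with PK11195 at 0.75 uM final.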
Test [3] has as its target Nuclear receptor subfamily 1 group I member 3 (Homo sapiens) (UniProt Q14994). Put plainly: qHTS assay to identify small molecule antagonists of the constitutive androstane receptor (CAR) signaling pathway (AID 1224838).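 Note: HepG2 cells stably expressing hCAR with CYP2B6 luciferase reporter stimulated by CITCO; nearly all actives have a fitted effect of over 40% in size.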 The method, boiled down:
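Luminescence from a CYP2B6-2.2kb promoter reporter in hCAR-expressing HepG2 cells reflects CAR signaling. Cells received compounds at 15 concentrations and 50 nM CITCO (final), then incubated 24 h at 37 C/5% CO2.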

Test [4] shares this target. The test can be described thus: qHTS assay to identify small molecule agonists of the constitutive androstane receptor (CAR) signaling pathway (AID 1224839).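 Note: HepG2 cells stably carrying human CAR and a CYP2B6 luciferase reporter; series mostly up to about 92 µM; nearly all actives have a fitted effect of over 15% in size.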 The method, boiled down:
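Luminescent ONE-Glo read-out after 24 hr, 37 C exposure of double-stable HepG2-CYP2B6-hCAR reporter cells to a 15-point compound series, in the presence of 0.75 uM PK11195 (final).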

A short description of test [5]: qHTS assay to identify small molecule antagonists of the estrogen related receptor signaling pathway with the pleiotropic PPARgamma coactivator (PGC) from Tox21 10K library - cell viability counter screen (AID 1224840; active = well fitted cell-killing curve with a large enough effect in the repeat runs, not every such curve was filed as active; note: nearly all actives have a fitted effect of over 40% in size). Put shortly:
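Cell viability is measured by CellTiter-Fluor fluorescence in PGC/ERR cells that receive compounds after a 6-hour attachment period and are then incubated 17.5 hours at 37 C.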

Test [6] in a line: qHTS assay to identify small molecule antagonists of the estrogen related receptor signaling pathway with the pleiotropic PPARgamma coactivator (PGC) from Tox21 10K library (AID 1224841; call rule not given here; note: actives are mostly falling curves and most rising ones were filed inactive; nearly all actives have a fitted effect of over 50% in size; note: potency is the fitted concentration of half-maximal effect). The method, boiled down:
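Cells stably carrying the PGC/ERR reporter, seeded at 2,000 per well, received pin-transferred compounds 6 h post-plating. Exposure lasted 18 h at 37 C. Signal: One-Glo luminescence.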

Test [7] can be described thus: qHTS assay to identify small molecule agonists of the estrogen related receptor signaling pathway with the pleiotropic PPARgamma coactivator (PGC) from Tox21 10K library (AID 1224842). Note: nearly all actives have a fitted effect of over 15% in size. Put shortly: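 Luminescence from One-Glo (30 min, room temperature) measured after PGC/ERR cells had 18 h at 37 C with pinned compound (23 nL in DMSO). Cells had been seeded at 2,000 per well and pre-incubated 6 h.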

Test [8] has as its target Thyrotropin receptor (Homo sapiens) (UniProt P16473). The test can be described thus: qHTS assay to identify small molecule agonists of the thyroid stimulating hormone receptor (TSHR) signaling pathway (AID 1224843; calls by dose curve; note: nearly all actives have a fitted effect of over 45% in size). Put shortly:
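Agonist activity read as cAMP rise via d2/cryptate HTRF competition, 1 h room-temperature detection, in HEK293 cells expressing TSHR. Fifteen-point titrations, each run in triplicate, with a 30 min room-temperature incubation beforehand.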

Test [9] in a line: qHTS assay to identify small molecule agonists of the hypoxia (HIF-1) signaling pathway - cell viability counter screen (AID 1224844; calls by dose curve; note: nearly all actives have a fitted effect of over 50% in size). The method, boiled down: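 Viability counter screen: HRE-bla ME-180 cells plated 5 hrs before compound addition, treated 17 hrs at 37C and 5% CO2, then CellTiter-Glo added after the FRET reporter read; luminescence after 30 min.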
Test [10] can be described thus: qHTS assay to identify small molecule agonists of H2AX (AID 1224845; active = well fitted activation curve with a large enough effect in the signal ratio in the repeat runs, not every such curve was filed as active; the % refers to the signal ratio). Put shortly: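 Phospho-H2AX Ser139 measured by HTRF (ex 320 nm; em 665 and 620 nm) after 24 hr antibody incubation. Compounds, 15 concentrations, 0.76% DMSO, were applied to CHO-K1 cells for 3hr at 37C before lysis.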
The nature of test [11]: qHTS assay to identify small molecule agonists of the hypoxia (HIF-1) signaling pathway (AID 1224846; active = well fitted activation curve with a large enough effect in the signal ratio in the repeat runs, not every such curve was filed as active; the % refers to the signal ratio). The method, boiled down: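 Agonist mode reporter screen. ME-180 cells stably expressing bla under HRE control received test compounds in DMSO for 17 hrs (37C, 5% CO2), and beta-lactamase activity was then detected with the CCF4-AM FRET substrate.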
The nature of test [12]: qHTS assay to identify small molecule agonists of H2AX - cell viability counter screen (AID 1224847; calls by dose curve;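 note: wild-type CHO-K1 cells; top concentration of the series differs between compounds; nearly all actives have a fitted effect of over 30% in size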). The method, boiled down: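 Counter-screen for viability: CellTiter-Glo ATP luminescence read after 3 h compound treatment (15-point titration, 0.76% DMSO final) of CHO-K1 cells at 37C, with 30 min room-temperature reagent incubation.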
Test [13] can be described thus: qHTS assay to identify small molecule antagonists of the estrogen related receptor (ERR) signaling pathway from Tox21 library (AID 1224848). Note: nearly all actives have a fitted effect of over 50% in size. Put shortly:
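Luciferase luminescence (ONE-Glo, 30 min room temperature) was the read-out. Cells of the NTP-supplied ERR line, 2,000 per well, were given 6 h at 37 C before compound addition in DMSO and 18 h exposure at 37 C.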

The nature of test [14]: qHTS assay to identify small molecule agonists of the estrogen related receptor (ERR) signaling pathway from Tox21 library (AID 1224849; calls by dose curve; note: nearly all actives have a fitted effect of over 15% in size). The method, boiled down:
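Quantitative HTS in agonist format: NTP ERR cell line, compounds transferred in DMSO after 6 h plating, 18 h incubation at 37 C, ONE-Glo luminescence endpoint.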

A short description of test [15]: qHTS RealTime-Glo MT Cell Viability Assay in HepG2 cells - 24 hour (AID 1224867). Note: nearly all actives have a fitted effect of over 50% in size. The method, boiled down: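 qHTS, HepG2, 600 cells/well, RealTime-Glo (NanoLuc + prosubstrate) added with cells; 5 h preincubation; DMSO compound addition; 37 C; luminescence at 0/8/16/24/32/40 h.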
A short description of test [16]: qHTS RealTime-Glo MT Cell Viability Assay in HEK293 cells - 32 hour (AID 1224868). Note: nearly all actives have a fitted effect of over 50% in size. Note: potency is the fitted concentration of half-maximal effect. Put shortly:
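Assay medium contained NanoLuc luciferase plus cell-permeant prosubstrate, added with HEK293 cells at 600 cells/well. After 5 h at 37 C/5% CO2 compounds were added; plates stayed at 37 C for 40 h with serial luminescence reads.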

The nature of test [17]: A CellTox Green Cytotoxicity Assay to monitor cytotoxicity in HEK293 cells - 0 hour (AID 1224869). Note: nearly all actives have a fitted effect of over 50% in size. The method, boiled down: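 Dead-cell fluorescence measured kinetically: asymmetric cyanine dye, HEK293, 600 cells/well, 5 h settle, 23 nL cpd/DMSO, 37 C, reads 0–40 h every 8 h.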
Test [18] can be described thus: qHTS assay to identify small molecule antagonists of the constitutive androstane receptor (CAR) signaling pathway - cell viability counter screen (AID 1224837). Note: series mostly up to about 92 µM; nearly all actives have a fitted effect of over 45% in size. The method, boiled down:
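Cells are seeded, rested 4 hr at 37 C/5% CO2, dosed with compound (15-point series) and 50 nM CITCO, incubated a further 23 hr, and then CellTiter-Fluor reagent is added before fluorescence is read. The line is HepG2 with stable hCAR and CYP2B6-2.2kb.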

Sequence of Thyrotropin receptor (Homo sapiens) (P16473 whole entry, looked up): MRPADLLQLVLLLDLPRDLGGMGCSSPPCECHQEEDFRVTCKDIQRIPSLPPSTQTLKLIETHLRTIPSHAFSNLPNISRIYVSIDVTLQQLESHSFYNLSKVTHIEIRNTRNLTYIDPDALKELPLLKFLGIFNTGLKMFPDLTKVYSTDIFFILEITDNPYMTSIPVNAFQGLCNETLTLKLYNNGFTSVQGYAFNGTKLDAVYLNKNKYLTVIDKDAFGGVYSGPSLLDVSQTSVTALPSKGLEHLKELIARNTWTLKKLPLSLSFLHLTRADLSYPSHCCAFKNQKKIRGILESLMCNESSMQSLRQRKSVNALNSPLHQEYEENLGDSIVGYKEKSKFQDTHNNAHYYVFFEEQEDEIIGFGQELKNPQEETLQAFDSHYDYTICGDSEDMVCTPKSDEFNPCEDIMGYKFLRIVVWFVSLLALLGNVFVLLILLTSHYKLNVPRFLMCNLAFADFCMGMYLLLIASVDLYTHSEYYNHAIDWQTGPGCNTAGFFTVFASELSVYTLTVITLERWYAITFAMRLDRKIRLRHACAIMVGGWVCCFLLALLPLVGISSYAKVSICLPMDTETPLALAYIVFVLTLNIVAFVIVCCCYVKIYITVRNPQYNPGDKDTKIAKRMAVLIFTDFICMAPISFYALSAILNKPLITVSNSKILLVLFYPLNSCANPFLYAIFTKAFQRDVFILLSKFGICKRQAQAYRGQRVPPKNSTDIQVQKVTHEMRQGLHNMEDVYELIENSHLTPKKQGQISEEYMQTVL
Sequence of Nuclear receptor subfamily 1 group I member 3 (Homo sapiens) (Q14994 whole entry, looked up): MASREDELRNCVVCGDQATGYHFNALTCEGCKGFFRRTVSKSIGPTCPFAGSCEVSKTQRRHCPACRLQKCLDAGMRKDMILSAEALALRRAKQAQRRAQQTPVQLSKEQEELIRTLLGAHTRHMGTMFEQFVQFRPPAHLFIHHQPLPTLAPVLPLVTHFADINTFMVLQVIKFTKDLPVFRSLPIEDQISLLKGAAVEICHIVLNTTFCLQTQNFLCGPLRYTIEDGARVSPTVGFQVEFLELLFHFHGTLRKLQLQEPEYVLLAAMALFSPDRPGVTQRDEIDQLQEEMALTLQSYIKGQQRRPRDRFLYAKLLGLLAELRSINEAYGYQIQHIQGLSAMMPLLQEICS
Sequence of Luciferin 4-monooxygenase (Photinus pyralis) (P08659 whole entry, looked up): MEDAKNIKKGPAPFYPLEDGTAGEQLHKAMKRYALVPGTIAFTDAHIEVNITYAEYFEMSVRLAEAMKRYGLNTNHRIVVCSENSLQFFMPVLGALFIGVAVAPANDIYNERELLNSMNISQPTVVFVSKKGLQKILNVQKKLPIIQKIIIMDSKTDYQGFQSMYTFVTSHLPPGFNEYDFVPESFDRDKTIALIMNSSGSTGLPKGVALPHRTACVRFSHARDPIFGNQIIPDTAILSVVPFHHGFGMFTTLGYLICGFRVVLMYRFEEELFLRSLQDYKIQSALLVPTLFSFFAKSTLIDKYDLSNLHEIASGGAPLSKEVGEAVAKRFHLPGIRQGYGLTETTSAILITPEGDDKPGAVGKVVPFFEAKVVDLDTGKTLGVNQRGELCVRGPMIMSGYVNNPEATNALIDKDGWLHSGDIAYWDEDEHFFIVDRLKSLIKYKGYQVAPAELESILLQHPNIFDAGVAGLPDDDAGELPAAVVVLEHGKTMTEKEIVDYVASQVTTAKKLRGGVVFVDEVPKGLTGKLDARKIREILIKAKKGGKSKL

`CC(=O)OCc1ccco1`: the Potency result in [1], in test [2], in test [4], in [5], in test [6] and in test [15] was “inactive” throughout. In test [16], the Potency entry is “inactive”. The result in test [3], in test [7], in [8], in test [9], in test [10] and in test [11] was inactive. The compound was called inactive in test [12], in test [13], in test [14] and in [17].
Turning to `OCc1cccc(Oc2ccccc2)c1`, the Potency entry in test [2], in test [18], in [4], in test [5], in test [15] and in test [16] was “inactive” each time. Moreover, the outcome in test [3], in test [9], in test [10], in test [11], in [12] and in test [17] was inactive.
Take `N[C@H](Cc1c[nH]c2ccccc12)C(=O)O`: the Potency entry in test [1], in test [2], in test [18], in test [5] and in test [16] was “inactive” throughout. The compound was classed as inactive in test [9], in [10], in test [11], in test [12] and in [17].
In the case of `CN(C)c1ccc(Cc2ccc(N(C)C)cc2)cc1`, the Potency result in [1], in test [2], in test [18], in [5] and in test [6] was “inactive” in each case. In addition, the compound was called inactive in [7], in test [9], in [10], in test [11], in test [14] and in test [17]. The Potency in [16] was 22 µM (active) and 21.9 µM (active).
Consider `C=CC[N+](C)(C)CC=C`, for which the Potency entry in [1], in test [2], in [18], in test [5], in test [15] and in test [16] was “inactive” in each case. For the same compound, the compound was classed as inactive in test [9], in [10], in [11], in test [12] and in [17].
In the case of `Nc1ccc(Cl)c(N)c1`, the Potency entry in test [1], in test [2], in test [5] and in [16] was “inactive” throughout. The result in [8], in test [9], in [10], in test [11] and in [17] was inactive.
`OCc1ccccc1`: the Potency entry in [1], in test [2], in test [4], in [5], in test [6] and in test [15] was “inactive” throughout. Besides, in test [16], the Potency entry is “inactive”. Further, the outcome in [3], in test [7], in test [8], in test [9], in test [10] and in test [11] was inactive. For the same compound, the call in test [13], in test [14] and in [17] was inactive.
In the case of `Cc1ccc([N+](=O)[O-])cc1S(=O)(=O)O`, the Potency entry in test [1], in test [2], in [18], in test [5], in test [6] and in test [15] was “inactive” in each case. The Potency result in [16] is “inactive”. The call in test [7], in [8], in test [9], in test [10], in [11] and in test [12] was inactive. The call in [13], in test [14] and in [17] was inactive.
For the compound `CC(=O)CC(C)(C)O`, the Potency entry in test [1], in [2], in test [18], in test [5], in test [6] and in test [15] was “inactive” in each case. Further, the Potency entry in test [16] is “inactive”. Moreover, the call in [7], in test [9], in test [10], in [11], in [12] and in [13] was inactive. The compound was classed as inactive in test [14] and in test [17].
Turning to `NCCCCCCN`, the Potency result in [1], in test [2], in [18], in [5], in test [6] and in test [15] was “inactive” in each case. Also, the Potency entry in test [16] is “inactive”. The result in test [7], in test [8], in test [9], in test [10], in [11] and in test [12] was inactive. In addition, the outcome in test [13], in [14] and in test [17] was inactive.
`O=C(O)/C=C/C(=O)O`: the Potency result in test [1], in test [2], in test [18] and in test [16] was “inactive” throughout. Besides, the outcome in test [3], in test [9], in test [10], in test [11] and in [17] was inactive.
Regarding `CCCCCC(=O)O`, the Potency entry in [1], in test [2], in test [18], in [5], in [15] and in [16] was “inactive” each time. In addition, the Potency in test [6] is 54.5 µM (active) and inactive. In addition, the outcome in test [7], in test [8], in test [9], in test [10], in test [11] and in test [13] was inactive. Also, the result in [14] and in [17] was inactive.
For `CC(=O)c1ccc(O)cc1`, the Potency result in test [1], in test [2], in test [18], in test [4], in test [5] and in test [15] was “inactive” throughout. Also, the Potency result in test [16] was “inactive”. For the same compound, the compound was called inactive in test [3], in test [8], in [9], in test [10], in test [11] and in test [12]. Also, the call in test [17] was inactive.
As for `CC(CCO)CC(C)(C)C` (centres undefined), the Potency entry in test [1], in test [2], in test [18], in test [5], in [15] and in test [16] was “inactive” each time. Moreover, the call in test [9], in [10], in test [11] and in test [17] was inactive.
As to `CC(O)CC(C)(C)O` (centres undefined), the Potency entry in test [1], in test [2], in test [18], in [5], in test [15] and in test [16] was “inactive” each time. For the same compound, the compound was classed as inactive in [9], in test [10], in test [11] and in test [17].
As to `COc1ccc(C)cc1N`, the Potency entry in test [1], in test [2], in [5], in [15] and in test [16] was “inactive” in each case. In addition, the call in test [3], in test [8], in [9], in test [10], in [11] and in [12] was inactive. In addition, in [17], the result was inactive.
